Binder,"selected by phage display (ZMYND11 480-602, Q15326)","selected by phage display (YES1 90-152, P07947)"
"QGSGPGEVLPPLLQLE [AATK, Q6ZMQ8]",confidence 2 (active),
"NLEVKSLRALPATPAL [PDE4DIP, Q5VU43]",,confidence 2 (active)
"QMPRLVAEESNRGSTT [MORC4, Q8TE76]",confidence 3 (active),
"NESENSRSMPKLEIFE [ZNF165, P49910]",confidence 3 (active),
"EVEASMPQLWAGDSEG [ZNF484, Q5JVG2]",confidence 2 (active),
"MVVSMPNLQDIAMPEL [DENND3, A2RUS2]",confidence 3 (active),
"MPVLESSSWPASKGLG [NSD1, Q96L73]",confidence 3 (active),
"DSINPPALVHVHMQGQ [ZSCAN4, Q8NAM6]",confidence 3 (active),
"IQSIPLPPTTHTRLPA [TSHZ1, Q6ZSZ6]",,confidence 2 (active)
"MPELERSQYPMEWGKT [SGMS1, Q86VZ5]",confidence 2 (active),
"PPMPQLTPQIPLTGFV [ABI1, Q8IZP0]",confidence 2 (active),
"EPEYPREPPRLEPQPY [UBN2, Q6ZU65]",confidence 2 (active),
"SAISEVTQPPSYEDAV [MYOCD, Q8IZQ8]",confidence 3 (active),
"VPVLEPQLPGSVFDPI [BRD4, O60885]",confidence 2 (active),
TPPVQGLEPPVLEAME [I3L1I5],confidence 4 (active),
"DMPELFPSKTAHVTDQ [ETAA1, Q9NY74]",confidence 2 (active),
"LISDLDEGPPVLTPVE [ZHX1, Q9UKY1]",confidence 4 (active),
"GMLEMPDLRDGSNVIV [DSG1, Q02413]",confidence 3 (active),
"QQTPPKLTAYLPAMSE [PDPK1, O15530]",confidence 2 (active),
SELKTMPNLQPISALP,confidence 4 (active),

Binder,"selected by phage display (ZMYND11 480-602, Q15326)","selected by phage display (YES1 90-152, P07947)"
"EGIPVLEAQNGKLEVV [ATAD2B, Q9ULI0]",confidence 2 (active),
DSRDQMPVLEKAIDLP,confidence 2 (active),
"ELEMPVLKSSLALGLE [PPP1R35, Q8TAP8]",confidence 4 (active),
"EEETKEMPKLQAELAD [ZBTB38, Q8NAP3]",confidence 4 (active),
"SMHRDGPPLLENAHSS [SOS1, Q07889]",confidence 2 (active),
"SPPTLAPATASPPTTA [MLXIPL, Q9NP71]",confidence 2 (active),
"QFHPTPPPLQHYTLED [CBFA2T2, O43439]",confidence 2 (active),
"EQALPPHLEPAWPQGL [HOMEZ, Q8IX15]",confidence 4 (active),
"HSTGEQPPQLSLATRV [LPIN1, Q14693]",confidence 3 (active),
"QLLMPTLESETEAAVP [PPRC1, Q5VV67]",confidence 4 (active),
"SLQNPPVLIAQPDHSY [SEC16A, O15027]",confidence 2 (active),
"MPQLDAAGDRLELRSE [C2orf81, A6NN90]",confidence 2 (active),
"FERENEGMPSLIAESN [ARID4A, P29374]",confidence 2 (active),
"NQEQPTTLSMPLLMVS [ENO4, A6NNW6]",confidence 2 (active),
"AVFPDDMPTLSALPWE [KMT2A, Q03164]",confidence 3 (active),
"ENPPSYYSIFNYGRTP [TMEM171, Q8WVE6]",confidence 3 (active),
"MPNLARMPSTTAISSN [SLAIN1, Q8ND83]",confidence 2 (active),
"VDFDPSTPPKLMPFSN [LZTS1, Q9Y250]",confidence 2 (active),
"GMPALESVTIGDDIWD [TDRD5, Q8NAT2]",confidence 2 (active),
# Chain of ZMYND11 480-602, Q15326 (Q15326 480-602): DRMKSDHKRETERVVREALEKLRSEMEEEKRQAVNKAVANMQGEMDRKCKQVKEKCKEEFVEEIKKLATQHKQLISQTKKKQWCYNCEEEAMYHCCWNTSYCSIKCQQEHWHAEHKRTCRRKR
# Chain of YES1 90-152, P07947 (P07947 90-152): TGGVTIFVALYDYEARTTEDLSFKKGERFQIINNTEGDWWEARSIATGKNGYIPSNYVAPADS
